From PubChem BioAssay (NCATS)
Records with an inconclusive call do not appear. Activity calls are given as the source filed them. Unless noted, calls follow the shape of the dose curve; as a rule, active = well fitted curve in the direction sought with a large enough effect; inconclusive = small, poorly fitted or top-dose-only effect, or another doubt; inactive = no such curve, though single readings can be large; an effect the other way counts as inactive or inconclusive.

Experiments:
[1] = AP1 Signaling Pathway (AID 357; active = well fitted curve in either direction with a large enough effect, not every such curve was filed as active;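 also: ME-180 reporter cells stimulated with EGF at its EC50 level; % is scaled to controls: 0 for no effect and ±100 for the full control effect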); settings: ME-180 AP-1-bla reporter, EGF-induced, beta-lactamase ratio, 5 h; at 38 µM (top of the series)
Outline: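 In this screen, ME-180 cells in Opti-MEM with 0.5% dialyzed FBS received EC50 EGF and compound titrations for 5 h. AP-1 reporter beta-lactamase was detected via CCF4 ratio, giving AC50 for positive and negative modulators.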

[2] = biological target: Cytochrome P450 1A2 (Homo sapiens) (UniProt P05177); experiment: p450-cyp1a2 (AID 410; calls by dose curve; also: potency is read from the fitted curve at half-maximal effect)
Sequence of Cytochrome P450 1A2 (Homo sapiens) (P05177 whole entry, looked up): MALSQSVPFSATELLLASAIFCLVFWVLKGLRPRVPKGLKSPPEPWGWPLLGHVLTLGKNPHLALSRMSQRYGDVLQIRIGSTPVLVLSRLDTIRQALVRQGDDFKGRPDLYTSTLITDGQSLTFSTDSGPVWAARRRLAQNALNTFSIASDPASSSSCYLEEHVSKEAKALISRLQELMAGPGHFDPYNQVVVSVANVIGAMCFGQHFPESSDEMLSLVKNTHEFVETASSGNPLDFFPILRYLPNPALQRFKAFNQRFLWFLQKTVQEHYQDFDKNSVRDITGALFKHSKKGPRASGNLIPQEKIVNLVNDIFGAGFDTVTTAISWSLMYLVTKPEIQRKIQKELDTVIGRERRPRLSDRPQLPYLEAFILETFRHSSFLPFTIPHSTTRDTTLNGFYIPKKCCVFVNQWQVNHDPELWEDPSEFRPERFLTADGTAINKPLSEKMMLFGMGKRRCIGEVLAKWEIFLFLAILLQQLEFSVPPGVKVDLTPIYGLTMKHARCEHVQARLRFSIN
Outline: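 Read-out is luminescence from luciferin produced by CYP1A2 demethylation of Luciferin-ME (100uM, at Km). Detection reagent stopped the 60 min NADPH-dependent reaction; signals were normalized to 57 uM furafylline.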

[3] = NFAT Signaling Pathway (AID 444; active = well fitted curve in either direction with a large enough effect, not every such curve was filed as active;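 also: carbachol stimulus at about its EC50 of 1 µM final; % is scaled to controls: 0 for no effect and ±100 for the full control effect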); settings: Jurkat NFAT-bla M1, carbachol, beta-lactamase ratio, 5 h; at 38 µM (top of the series)
Outline: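 Jurkat cells carrying an NFAT-driven β-lactamase reporter and co-transfected muscarinic M1 receptor were treated with compound plus carbachol (1 uM final, an EC50 level) for 5 h at 37 °C. CCF4 loading followed for 1 h at RT; 460/530 nm ratio gave %activity.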

[4] = Stat Signaling Pathway (AID 446; active = well fitted curve in either direction with a large enough effect, not every such curve was filed as active;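 also: ME-180 cervical cancer cells given 40 pM IL-6 alongside compound; SIE-controlled beta-lactamase reporter measured as 460/530 nm FRET emission ratio; % is scaled to controls: 0 for no effect and ±100 for the full control effect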); settings: ME-180 (cervical carcinoma) SIE beta-lactamase reporter, IL-6 stimulated, 5 h; at 38 µM (top of the series)
Outline: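 Compound effects on IL-6-induced STAT reporter activity were measured in ME-180 cells. After overnight culture, cells were co-treated with 40 pM IL-6 for 5 hrs before beta-lactamase substrate loading at room temperature.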

[5] = biological target: Glucocorticoid receptor (Homo sapiens) (UniProt P04150); experiment: GR-GFP Redistribution (AID 450;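 active = compounds whose dose series gives a full or clear partial fitted curve of increased nuclear translocation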; also: potency is read from the fitted curve at half-maximal effect); settings: U2OS GR-GFP nuclear translocation, laser cytometry, 2 h
Sequence of Glucocorticoid receptor (Homo sapiens) (P04150 whole entry, looked up, the tested form may be a part): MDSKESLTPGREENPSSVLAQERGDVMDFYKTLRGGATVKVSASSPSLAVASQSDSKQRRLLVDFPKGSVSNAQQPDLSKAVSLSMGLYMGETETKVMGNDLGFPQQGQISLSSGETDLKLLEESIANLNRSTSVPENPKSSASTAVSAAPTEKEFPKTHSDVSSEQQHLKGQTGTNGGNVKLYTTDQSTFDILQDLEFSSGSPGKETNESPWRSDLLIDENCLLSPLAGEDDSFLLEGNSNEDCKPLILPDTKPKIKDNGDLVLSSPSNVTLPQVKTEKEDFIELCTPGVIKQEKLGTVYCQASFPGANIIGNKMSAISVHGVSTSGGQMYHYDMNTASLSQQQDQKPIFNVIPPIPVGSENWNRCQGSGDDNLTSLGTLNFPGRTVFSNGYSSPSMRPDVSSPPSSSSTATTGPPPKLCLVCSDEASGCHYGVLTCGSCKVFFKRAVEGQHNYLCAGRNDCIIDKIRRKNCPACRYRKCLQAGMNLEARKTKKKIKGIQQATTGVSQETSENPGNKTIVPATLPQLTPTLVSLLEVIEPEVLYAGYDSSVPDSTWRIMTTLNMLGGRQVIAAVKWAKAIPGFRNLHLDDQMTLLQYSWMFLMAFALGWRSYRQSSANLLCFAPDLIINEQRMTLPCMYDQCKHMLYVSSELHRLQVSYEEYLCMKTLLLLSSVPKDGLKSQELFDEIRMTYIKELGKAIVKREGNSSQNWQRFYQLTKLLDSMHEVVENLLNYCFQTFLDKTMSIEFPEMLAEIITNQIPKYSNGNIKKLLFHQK

[6] = biological target: Glucocorticoid receptor (Homo sapiens) (UniProt P04150); experiment: GR-EFC Redistribution (AID 451; calls by dose curve; also: potency is read from the fitted curve at half-maximal effect); settings: CHO-K1 GR-EFC translocation, beta-gal luminescence, 2 h
Outline: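 CHO-K1 cells stably expressing nuclear-localized β-gal enzyme acceptor and GR fused C-terminally to the enzyme donor fragment; ligand-driven nuclear translocation restores β-gal by complementation. Compounds titrated up to 46 uM final, 2 h at 37 °C; luminescence read.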

[7] = biological target: Mitogen-activated protein kinase 10 (Mus musculus) (UniProt Q61831); experiment: JNK3 AlphaScreen Assay (AID 530; active = well fitted curve in either direction with a large enough effect, not every such curve was filed as active;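 also: kinase came from lysate of stimulated human HepG2 cells; signal reports phosphorylation of biotinylated GST-cJun 1-79 at Ser73 with 10 µM ATP; % is scaled to controls: 0 for no effect and ±100 for the full control effect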)
Outline: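 Biotinylated GST-cJun(1-79) served as substrate for JNK3 in HepG2 lysates stimulated with IL-1beta and TNF-alpha. ATP was 10 uM final, pH 7.6. Ser73 phosphorylation was quantified by AlphaScreen (680 nm excitation).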

[8] = biological target: 3',5'-cyclic-AMP phosphodiesterase 4B (Homo sapiens) (UniProt Q07343); experiment: qHTS Assay for Inhibitors of PDE-IV (AID 607; active = well fitted activation curve with a large enough effect in the main read-out, with a control signal flat, not every such curve was filed as active; also: % of control where 0% means no effect)
Sequence of 3',5'-cyclic-AMP phosphodiesterase 4B (Homo sapiens) (Q07343 whole entry, looked up): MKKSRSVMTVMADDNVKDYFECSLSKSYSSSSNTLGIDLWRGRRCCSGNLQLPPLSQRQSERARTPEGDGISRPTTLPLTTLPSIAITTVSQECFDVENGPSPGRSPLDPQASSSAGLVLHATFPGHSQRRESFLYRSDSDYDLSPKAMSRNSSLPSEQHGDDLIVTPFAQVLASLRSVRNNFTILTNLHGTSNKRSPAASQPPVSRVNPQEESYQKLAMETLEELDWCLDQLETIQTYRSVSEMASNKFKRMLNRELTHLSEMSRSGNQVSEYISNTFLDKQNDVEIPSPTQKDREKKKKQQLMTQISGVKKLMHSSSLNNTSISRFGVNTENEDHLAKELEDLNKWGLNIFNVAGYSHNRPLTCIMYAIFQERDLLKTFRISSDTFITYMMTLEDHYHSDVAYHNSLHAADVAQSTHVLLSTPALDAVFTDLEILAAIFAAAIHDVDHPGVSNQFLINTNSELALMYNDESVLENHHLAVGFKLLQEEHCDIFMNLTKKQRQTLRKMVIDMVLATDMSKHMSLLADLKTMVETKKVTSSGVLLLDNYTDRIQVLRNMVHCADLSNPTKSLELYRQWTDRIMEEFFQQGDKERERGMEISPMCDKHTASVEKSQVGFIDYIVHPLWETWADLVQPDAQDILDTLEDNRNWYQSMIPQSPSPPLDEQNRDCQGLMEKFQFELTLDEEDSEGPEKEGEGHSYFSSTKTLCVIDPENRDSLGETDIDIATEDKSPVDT
Outline: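 ACTOne HEK293 cells carry a modified cAMP-gated CNG channel and express endogenous PDE4; plated 1000 cells/well, compounds up to 22.9 uM final. Membrane-potential dye fluorescence (ex 535/em 590) was read; parental cells received 10 uM forskolin + 100 uM RO 20-1724.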

[9] = biological target: Guanine nucleotide-binding protein G(i) subunit alpha-1 (Homo sapiens) (UniProt P63096); experiment: qHTS Assay for Inhibitors of RGS12 GoLoco Motif Activity (Green Fluorophore) (AID 879);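 also: 0% = labeled peptide with Gαi1 and full inhibition = labeled peptide alone without protein; negative values mean loss of peptide binding seen as reduced polarization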
Sequence of Guanine nucleotide-binding protein G(i) subunit alpha-1 (Homo sapiens) (P63096 whole entry, looked up): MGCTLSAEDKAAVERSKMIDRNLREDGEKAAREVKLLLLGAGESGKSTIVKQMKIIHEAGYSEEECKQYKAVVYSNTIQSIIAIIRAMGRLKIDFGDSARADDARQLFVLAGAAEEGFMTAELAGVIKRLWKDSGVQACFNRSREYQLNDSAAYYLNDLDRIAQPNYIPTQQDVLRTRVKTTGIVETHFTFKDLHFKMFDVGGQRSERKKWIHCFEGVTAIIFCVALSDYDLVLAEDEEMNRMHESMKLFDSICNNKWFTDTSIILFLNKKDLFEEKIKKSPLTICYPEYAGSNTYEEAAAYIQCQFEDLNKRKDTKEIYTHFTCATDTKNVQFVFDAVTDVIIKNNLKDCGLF
Outline: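 A drop in FITC polarization marked displacement of the FITC-tagged RGS12 GoLoco peptide (10 nM) from Gαi1 (50 nM). Compounds were incubated 10 min at room temperature in Tris pH 7.5 buffer containing 150 mM NaCl, 0.1 mM GDP and 0.05% NP40; unlabeled peptide titration served as control.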

[10] = biological target: Cytochrome P450 3A4 (Homo sapiens) (UniProt P08684); experiment: qHTS Assay for Activators of Cytochrome P450 3A4 (AID 885); also: nearly all actives have a fitted effect of over 65% in size
Sequence of Cytochrome P450 3A4 (Homo sapiens) (P08684 whole entry, looked up): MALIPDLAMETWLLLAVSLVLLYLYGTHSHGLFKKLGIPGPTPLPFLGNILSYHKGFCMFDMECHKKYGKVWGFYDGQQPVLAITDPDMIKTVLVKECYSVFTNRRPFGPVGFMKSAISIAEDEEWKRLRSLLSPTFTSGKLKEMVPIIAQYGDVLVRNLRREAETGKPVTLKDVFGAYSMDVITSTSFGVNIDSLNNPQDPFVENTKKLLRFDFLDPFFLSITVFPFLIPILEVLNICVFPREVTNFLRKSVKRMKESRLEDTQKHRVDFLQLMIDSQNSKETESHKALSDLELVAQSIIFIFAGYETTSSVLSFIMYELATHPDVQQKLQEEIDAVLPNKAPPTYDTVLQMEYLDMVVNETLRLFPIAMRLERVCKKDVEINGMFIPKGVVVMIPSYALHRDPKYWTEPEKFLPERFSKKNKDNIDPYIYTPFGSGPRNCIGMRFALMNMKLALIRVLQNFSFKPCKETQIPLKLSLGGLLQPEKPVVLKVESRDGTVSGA
Outline: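 CYP3A4 activity: Luciferin-PPXE O-dealkylation, 25uM substrate, 200mM KPO4, RT throughout. Read-out is luciferase luminescence; higher values reflect activation.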

[11] = qHTS Assay for Identification of Small Molecule Antagonists for Thrombopoietin (TPO) Signaling Pathway (AID 918); settings: TPO-dependent cell signaling reporter, antagonist mode; also: potency is read from the fitted curve at half-maximal effect; nearly all actives have a fitted effect of over 60% in size
Outline: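 Antagonist mode at EC50 TPO (26 pM) in IL-3-free medium; murine Ba/F3 cells with human TPO receptor and GPIIb-promoter luciferase, 24 hrs at 37 C before luminescent detection.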

[12] = biological target: Muscarinic acetylcholine receptor M1 (Rattus norvegicus) (UniProt P08482); experiment: qHTS Assay for Antagonists of Acetylcholine Muscarinic M1 Receptor: Measurement of IP-One Response (AID 944); also: nearly all actives have a fitted effect of over 75% in size
Sequence of Muscarinic acetylcholine receptor M1 (Rattus norvegicus) (P08482 whole entry, looked up): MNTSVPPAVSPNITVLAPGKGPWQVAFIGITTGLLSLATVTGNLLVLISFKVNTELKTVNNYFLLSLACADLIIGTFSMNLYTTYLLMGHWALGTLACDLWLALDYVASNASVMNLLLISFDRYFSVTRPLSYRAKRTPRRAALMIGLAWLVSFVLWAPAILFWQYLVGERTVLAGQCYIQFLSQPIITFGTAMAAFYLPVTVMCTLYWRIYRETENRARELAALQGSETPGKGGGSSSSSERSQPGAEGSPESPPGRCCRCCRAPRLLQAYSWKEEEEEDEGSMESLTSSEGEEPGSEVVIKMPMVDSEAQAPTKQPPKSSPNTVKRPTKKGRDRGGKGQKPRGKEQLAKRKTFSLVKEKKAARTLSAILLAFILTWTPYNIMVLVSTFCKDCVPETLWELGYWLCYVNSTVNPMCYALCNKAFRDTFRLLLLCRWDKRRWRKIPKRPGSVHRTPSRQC
Outline: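 Antagonism was measured as loss of carbachol-driven (EC80) IP1 accumulation in CHO cells carrying rat M1, using a homogeneous IP-One TR-FRET kit read at 620 and 665 nm.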

[13] = biological target: Pyruvate kinase PKM (Homo sapiens) (UniProt P14618); experiment: qHTS Assay for Activators of Human Muscle Pyruvate Kinase (AID 954; active = well fitted curve in the direction sought with a large enough effect, not every such curve was filed as active;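 also: 0% = uninhibited enzyme and -100% = no enzyme or full thiadiazolimine inhibition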)
Outline: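 A coupled luminescent readout tracked ATP made from ADP by purified PKM2. Final conditions included 0.1 nM enzyme, PEP and ADP at 0.5 and 0.1 mM, pH 7.2 imidazole buffer with BSA, and a one-hour room-temperature reaction.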

[14] = biological target: Pyruvate kinase (Leishmania mexicana) (UniProt Q27686); experiment: qHTS Validation Assay for Activators of Leishmania Mexicana Pyruvate Kinase (AID 959)
Sequence of Pyruvate kinase (Leishmania mexicana) (Q27686 2-499 E452W): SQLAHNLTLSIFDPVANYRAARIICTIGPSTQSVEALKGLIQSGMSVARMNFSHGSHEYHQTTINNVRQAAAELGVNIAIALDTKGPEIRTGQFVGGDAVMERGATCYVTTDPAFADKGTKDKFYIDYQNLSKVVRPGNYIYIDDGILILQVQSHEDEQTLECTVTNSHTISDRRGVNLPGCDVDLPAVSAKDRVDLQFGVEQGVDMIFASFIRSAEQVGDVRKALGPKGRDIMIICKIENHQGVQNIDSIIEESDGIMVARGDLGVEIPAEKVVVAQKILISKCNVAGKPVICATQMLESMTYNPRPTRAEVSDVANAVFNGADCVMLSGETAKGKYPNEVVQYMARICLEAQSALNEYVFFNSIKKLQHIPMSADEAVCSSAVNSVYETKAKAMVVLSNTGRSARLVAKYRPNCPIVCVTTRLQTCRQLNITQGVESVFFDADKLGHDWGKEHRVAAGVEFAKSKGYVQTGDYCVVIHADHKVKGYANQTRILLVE
Outline: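 Substrate mix (0.5 mM PEP, 0.1 mM ADP, 7 mM MgCl2, 50 mM KCl, pH 7.2 imidazole) received compound by pin tool, then 0.2 nM LmPYK E451W. After 1 h at room temperature, PKLight was added and luminescence measured.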

[15] = biological target: Alpha-galactosidase A (Homo sapiens) (UniProt P06280); experiment: Counterscreen for Glucocerebrosidase Inhibitors: qHTS Assay for Human alpha-Galactosidase at pH 4.5 (AID 992); also: 0% is about no effect
Sequence of Alpha-galactosidase A (Homo sapiens) (P06280 whole entry, looked up): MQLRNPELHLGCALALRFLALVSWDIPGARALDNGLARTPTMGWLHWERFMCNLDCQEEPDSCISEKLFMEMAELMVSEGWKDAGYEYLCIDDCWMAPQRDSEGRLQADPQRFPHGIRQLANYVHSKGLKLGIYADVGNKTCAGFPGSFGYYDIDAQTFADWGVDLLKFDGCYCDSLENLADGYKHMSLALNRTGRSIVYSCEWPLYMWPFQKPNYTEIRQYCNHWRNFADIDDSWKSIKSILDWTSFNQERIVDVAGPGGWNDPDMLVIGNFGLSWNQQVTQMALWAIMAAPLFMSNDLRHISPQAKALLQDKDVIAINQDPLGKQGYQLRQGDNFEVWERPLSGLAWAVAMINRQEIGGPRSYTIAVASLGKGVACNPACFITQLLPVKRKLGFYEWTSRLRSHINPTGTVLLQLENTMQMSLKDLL
Outline: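 Citrate buffer pH 4.5, Tween-20 0.005%. Enzyme 2 nM, substrate 80 uM, 20 min RT. Stop pH 10. Fluorescence Ex 365/Em 440. AC50 by Hill fit.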

[16] = biological target: alpha-glucosidase (Oryza sativa, rice) (UniProt Q653V4); experiment: Counterscreen for Glucocerebrosidase Inhibitors: qHTS Assay for Rice alpha-Glucosidase at pH 5.0 (AID 997);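 also: 0% = full activity with enzyme and -100% = basal without enzyme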
Outline: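 Endpoint fluorogenic assay at pH 5.0: compounds (0.7 nM to 77 uM) titrated against 4 nM rice enzyme and 400 uM 4-MU-alpha-glucoside for 20 min at room temperature; NaOH/glycine stop, read ex 365/em 440 nm, Hill-fitted AC50.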

[17] = qHTS Assay for Lipid Storage Modulators (AID 1519; calls by dose curve); settings: Drosophila S3 cells, BODIPY lipid droplet/cell ratio, laser cytometry, cells loaded with oleic acid
Outline: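 Cells seeded at 5,000 per well were treated with compounds over a concentration series and loaded with oleic acid (400 uM, as added). Lipid droplet fluorescence (488 nm excitation, 500-530 nm channel) was read by laser-scanning cytometry and normalized to 20 uM Triacsin C.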

[18] = biological target: DNA repair nuclease/redox regulator APEX1 (Homo sapiens) (UniProt P27695); experiment: qHTS Validation Assay for Inhibitors of the Human Apurinic/apyrimidinic Endonuclease 1 (APE1) (AID 1705)
Sequence of DNA repair nuclease/redox regulator APEX1 (Homo sapiens) (P27695 whole entry, looked up): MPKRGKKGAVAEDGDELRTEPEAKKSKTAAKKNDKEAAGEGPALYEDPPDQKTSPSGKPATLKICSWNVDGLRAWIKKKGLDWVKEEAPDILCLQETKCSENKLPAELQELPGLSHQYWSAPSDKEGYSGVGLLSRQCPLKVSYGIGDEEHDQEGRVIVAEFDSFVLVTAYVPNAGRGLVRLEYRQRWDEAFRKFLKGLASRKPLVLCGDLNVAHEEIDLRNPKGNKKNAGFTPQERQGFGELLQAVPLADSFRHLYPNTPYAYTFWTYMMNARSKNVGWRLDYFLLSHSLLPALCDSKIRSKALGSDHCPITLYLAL
Outline: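 Endonuclease activity of human APE1 is followed as dequenching when the enzyme incises a tetrahydrofuran abasic site in a short duplex labelled 5'-TAMRA/3'-BHQ-2 (50 nM final), after 15 min enzyme–compound preincubation at room temperature.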

S=C(Nc1ccccc1)Nc1nccs1
-14.9%: max response ([17]; measured here: lipid channel max response)
-12.9%: max response ([17]; measured here: cell count channel max response)
active: Potency [2] 0.794 µM | Potency [11] 20 µM
inactive: activity change, negative = inhibition [1] -16.9% | activity change, negative = inhibition [3] 0.515% | activity, negative = inhibition [4] 11.6% | Potency [5] > 46 µM | Potency [6] > 46 µM | Potency [7] | Potency [8] | outcome [9] | Potency [10] | Potency [12] | outcome [13] | Potency [14] | outcome [15] | outcome [16] | activity change, negative = inhibition ([17]; at 57.5 µM (top of the series)) -0.0683% | Potency [18]
